This test concerns the target furin, P09958. Briefly: furin cleavage Z-score vs untreated control; higher = more cleavage, active = 3.5 or more, inactive = 1 or less, 8 variable residues between constant flanks. Put shortly: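 Read counts from sequencing released DNA gave abundance for each bead-bound 8-mer peptide–cDNA fusion cut by purified furin over 7.5, 15 or 30 min. The cleavage Z-score compares log counts with furin-free reactions after lowess adjustment and median absolute deviation scaling.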

Some of the results follow. The hit rate among all sequences tested is not known here.

The results in this text go back to the supplement of paper PMC3545927.
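Also: purified furin at 1:10 enzyme:substrate in 50 mM HEPES pH 7.5.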

furin, P09958, sequence (P09958 whole entry, the tested form may be a part): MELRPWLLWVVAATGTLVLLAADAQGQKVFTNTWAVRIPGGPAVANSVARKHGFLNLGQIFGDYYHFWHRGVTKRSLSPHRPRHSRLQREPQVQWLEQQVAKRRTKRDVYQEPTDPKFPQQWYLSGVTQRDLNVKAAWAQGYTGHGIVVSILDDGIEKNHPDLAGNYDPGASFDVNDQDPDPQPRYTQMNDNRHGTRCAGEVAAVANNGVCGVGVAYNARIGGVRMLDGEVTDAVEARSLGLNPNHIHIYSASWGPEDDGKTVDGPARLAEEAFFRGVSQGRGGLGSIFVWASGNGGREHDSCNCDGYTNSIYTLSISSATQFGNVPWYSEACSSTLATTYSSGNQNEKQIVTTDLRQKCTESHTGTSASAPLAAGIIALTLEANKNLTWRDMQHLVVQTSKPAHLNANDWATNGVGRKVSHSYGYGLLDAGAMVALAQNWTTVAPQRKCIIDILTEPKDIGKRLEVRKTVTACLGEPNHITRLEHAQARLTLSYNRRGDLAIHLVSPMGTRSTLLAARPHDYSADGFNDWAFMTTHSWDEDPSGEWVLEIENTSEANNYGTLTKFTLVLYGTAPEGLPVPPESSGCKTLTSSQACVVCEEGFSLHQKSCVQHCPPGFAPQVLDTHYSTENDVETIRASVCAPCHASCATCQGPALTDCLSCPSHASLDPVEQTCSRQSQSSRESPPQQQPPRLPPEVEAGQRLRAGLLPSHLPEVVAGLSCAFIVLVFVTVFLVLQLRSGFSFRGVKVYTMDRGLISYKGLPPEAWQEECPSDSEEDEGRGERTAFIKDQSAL

CAEVVTSTWMAGNASASA [HC2246]: the “furin cleavage Z-score” value is, setting by setting: (7.5 min) 1.57; (15 min) 0.473 (inactive); (30 min) 0.947 (inactive).
The corresponding values for CANSKRKSRPAGNASASA [FS-1145] are -2.35 (inactive), 0.946 (inactive) and -1.84 (inactive).
In the case of CAVSSRKSRWAGNASASA [FS-1501], the “furin cleavage Z-score” value was 3.21 (7.5 min), 3.75 (active) (15 min) and 5.97 (active) (30 min).
As to CAVSSRHRRAAGNASASA [FS-1106], the “furin cleavage Z-score” value runs as follows: (7.5 min) 12.3 (active); (15 min) 12.4 (active); (30 min) 10.3 (active).
Turning to CAQSSRQPRPAGNASASA [FS-141], the “furin cleavage Z-score” value was -0.311 (inactive) (7.5 min), -0.656 (inactive) (15 min) and -0.417 (inactive) (30 min).
CAQSSRHRRAAGNASASA [FS-851]: the “furin cleavage Z-score” value is 13.1 (active) (7.5 min), 12.7 (active) (15 min) and 10.3 (active) (30 min).
The corresponding values for CAQWQVLPCSAGNASASA [HC496] are -0.675 (inactive), 0.494 (inactive) and 0.276 (inactive).
The corresponding values for CARTGVRTITAGNASASA [HC800] are -0.25 (inactive), -0.718 (inactive) and -0.285 (inactive).
The corresponding values for CARRGPRLGVAGNASASA [HC180] are -0.669 (inactive), -0.347 (inactive) and -0.923 (inactive).
CAGRSRDLRGAGNASASA [FS-165]: the “furin cleavage Z-score” value is -0.794 (inactive) (7.5 min), -0.817 (inactive) (15 min) and -1.52 (inactive) (30 min).
As for CAGRSRELRQAGNASASA [FS-166], the “furin cleavage Z-score” value reads like this: (7.5 min) 2.87; (15 min) 2.42; (30 min) 4.09 (active).
The corresponding values for CAREKREKIKAGNASASA [FS-2208] are -0.771 (inactive), -0.626 (inactive) and 0.291 (inactive).
As for CAREKRELRQAGNASASA [FS-2657], the “furin cleavage Z-score” value reads like this: (7.5 min) 9.73 (active); (15 min) 13.3 (active); (30 min) 9.26 (active).
